Granule exo inh – blocks lytic granule exocytosis. TALL-104 LAMP-1 surface exposure, flow cytometry; cells stimulated with thapsigargin and PMA. inhibition, % at 10 µM. actives 0.66% (n = 360,000);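 active = inhibition above about 55%, limit read from the data; inconclusive = no clear call, values can overlap the other calls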
ABCB6 inh 2 – inhibitors of human ABC transporter ABCB6. Q9NP58. K562-ABCB6 porphyrin accumulation, flow cytometry, 1 h; hits give low values. fluorescence ratio to DMSO, % at 10 µM. actives 0.19% (n = 360,000);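 active = fluorescence ratio to DMSO below 75%, the collection mean minus 3 SD; inconclusive = too few cells collected in the well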;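 note: signal is porphyrin accumulated inside mitochondria; lower ratio means ABCB6 inhibition with less porphyrin fluorescence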
Target sequence (Q9NP58 whole entry, looked up): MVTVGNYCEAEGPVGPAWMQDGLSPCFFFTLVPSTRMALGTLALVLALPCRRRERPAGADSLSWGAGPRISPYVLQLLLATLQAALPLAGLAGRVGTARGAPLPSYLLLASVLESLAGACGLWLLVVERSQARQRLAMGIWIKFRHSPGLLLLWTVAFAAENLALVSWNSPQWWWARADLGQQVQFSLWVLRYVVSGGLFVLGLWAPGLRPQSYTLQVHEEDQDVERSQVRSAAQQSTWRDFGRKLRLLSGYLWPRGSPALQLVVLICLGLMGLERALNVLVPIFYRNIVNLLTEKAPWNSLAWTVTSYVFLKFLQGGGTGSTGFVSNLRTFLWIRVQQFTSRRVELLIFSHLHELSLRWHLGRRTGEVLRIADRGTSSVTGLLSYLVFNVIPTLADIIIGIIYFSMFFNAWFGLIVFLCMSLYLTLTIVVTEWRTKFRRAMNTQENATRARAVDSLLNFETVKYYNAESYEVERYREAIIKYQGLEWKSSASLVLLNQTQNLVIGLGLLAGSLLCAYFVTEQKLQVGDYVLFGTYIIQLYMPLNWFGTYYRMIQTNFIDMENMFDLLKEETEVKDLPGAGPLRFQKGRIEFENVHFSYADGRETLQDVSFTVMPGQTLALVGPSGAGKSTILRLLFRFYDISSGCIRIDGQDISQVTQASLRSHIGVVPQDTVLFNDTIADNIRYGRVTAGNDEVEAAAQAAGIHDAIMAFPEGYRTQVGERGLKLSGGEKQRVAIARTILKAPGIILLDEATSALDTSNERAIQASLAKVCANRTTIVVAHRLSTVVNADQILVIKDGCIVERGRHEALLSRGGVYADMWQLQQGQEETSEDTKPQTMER
Myeloid diff 2 – compounds promoting myeloid differentiation | calls only at 10 µM | AID 624256 | actives 1% (n = 360,000) | ER-HoxA9 myeloid progenitors, lysozyme-GFP differentiation, flow cytometry;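 active = normalized GFP-positive differentiation at or above the plate's own cutoff, the solvent-only control mean plus 3 SD; inconclusive = no clear call, values can overlap the other calls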;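 note: cells exposed to compound for four days before flow analysis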
Exocytosis CP01 – lytic granule exocytosis inhibition. shares compounds with Granule exo inh. inhibition, % at 10 µM. actives 11% (n = 1,500). AID 651954. TALL-104 cells, LAMP-1 externalization, flow cytometry; stimulated with PMA plus thapsigargin; in the data active = inhibition above about 60%
Each line names hits and unclear results; the compound was inactive in the other large screens (follow-up assays come after a bar, where shown); ! = not confirmed by another sample. Compounds with a hit are over-represented: about 1.8% of the library has one in this group of screens.

N#C/C(=C\c1ccc(N2CCCCC2)o1)C(N)=O	none
Cc1[nH]n(-c2ccc([N+](=O)[O-])cc2)c(=O)c1C=NCCc1c[nH]c2ccccc12	none
COc1ccc(C2Nc3ccccc3NC3=C2C(=O)CC(C)(C)C3)cc1OC (stereo unspecified)	none
CC1C(c2ccccc2)=Nn2c(=O)n(-c3ccccc3)c(=O)n21 (stereo unspecified)	none
CC(=O)Nc1ccc(N=Nc2ccccc2)cc1[N+](=O)[O-]	none
C[C@H](CO)N1C[C@H](C)[C@@H](CN(C)C(=O)c2ccc3ccn(C)c3c2)OCc2cn(nn2)CCCC1=O	none
N#Cc1nc(-c2ccc(OCc3ccccc3)cc2)oc1NCCCn1ccnc1	Granule exo inh 81 | Exocytosis CP01 inactive
Cc1cc(C(=O)Nc2ccc(Nc3ccccc3)cc2)ccc1[N+](=O)[O-]	Granule exo inh 64 | Exocytosis CP01 inactive
CC(C)C[C@@H](CN)NC(=O)c1nc[nH]c1C(=O)N[C@@H](C)C(=O)CNC[C@H](CC(C)C)NC(=O)c1nc[nH]c1C(=O)N[C@@H](Cc1ccccc1)C(=O)O	none
COC(=O)c1cc(C(=O)OCC(=O)Nc2ccc(N3CCOCC3)cc2)cc([N+](=O)[O-])c1	none
COc1cc(CN2CCCC(C(=O)c3ccc4c5c(cccc35)CC4)C2)cc(OC)c1O (stereo unspecified)	Granule exo inh 73.2 | Exocytosis CP01 inactive
Cc1cccc(CN2C(=O)/C(=C\c3ccc(C(=O)NCCN4CCOCC4)cc3)Sc3ccccc32)c1	none
O=C(Nc1ccc(Cl)cc1F)C1CCCN(C2=NS(=O)(=O)c3ccccc32)C1 (stereo unspecified)	none
COc1cccc(C(NC(C)=O)c2nc(-c3cccc(F)c3)cs2)c1 (stereo unspecified)	none
CCCN(S(=O)(=O)c1ccccc1F)S(=O)(=O)c1ccccc1Br	Granule exo inh 57, Myeloid diff 2 inconclusive | Exocytosis CP01 inactive
CCOc1cc(CNCCO)cc(Br)c1OCc1ccc(Cl)cc1	Granule exo inh 63.3 | Exocytosis CP01 inactive
Cc1ccccc1C(=O)Nc1cc(C(F)(F)F)ccc1-n1cncn1	none
Cc1nc(C(=O)NCc2ccccc2)sc1C1(C)CC(c2cccc([N+](=O)[O-])c2)=NO1 (stereo unspecified)	Granule exo inh 59.1 | Exocytosis CP01 inactive
Oc1ccc(N2CCN(Cc3nc4ccccc4[nH]3)CC2)cc1	none
Oc1cc(CNC2CCCCC2)c(O)cc1CNC1CCCCC1	none
CCOC(=O)C1(C)CCN1C(=O)/C=C/c1ccccc1 (stereo unspecified)	none
Cn1c(=O)c2[nH]c(NN=Cc3ccc(Br)cc3)nc2n(C)c1=O	none
CCOc1ccc(NC(=O)CSc2nnnn2-c2ccc(C(N)=O)cc2)cc1	none
CCOc1ccc2nc(C)cc(Nc3cccc([N+](=O)[O-])c3)c2c1	Granule exo inh 90 | Exocytosis CP01 80
CN(C(=O)c1cc(COc2ccc(F)cc2Cl)on1)C1CCCc2ccccc21 (stereo unspecified)	Granule exo inh 57.4 | Exocytosis CP01 inactive
Cc1c(C(=O)N2CCCCC2)nn(-c2ccc(Cl)cc2)c(=O)c1C#N	none
CCN(CC)S(=O)(=O)c1ccc(/C=C/C(=O)OCC(=O)NCc2ccco2)cc1	none
COc1ccc(N(CC(=O)NCCSCc2ccc(Cl)cc2)S(C)(=O)=O)cc1Cl	Granule exo inh 66.8 | Exocytosis CP01 inactive
O=C(CCN(NC(=O)c1ccccc1)C1=NS(=O)(=O)c2ccccc21)NC1CCCCC1	none
CC(=O)Nc1ccc(S(=O)(=O)CC(=O)CS(=O)(=O)c2ccc(NC(C)=O)cc2)cc1	none
CCOC(=O)c1ccc(N=c2sc(C(=O)OC)cc(=O)n2Cc2ccco2)cc1	none
COc1ccc(C(C)=O)cc1COC(=O)c1cccnc1Cl	none
c1ccc(COc2cccc(-c3cc4nc(NCCOc5ccccc5)ccn4n3)c2)cc1	none
COc1ccc(OC)c(NC(=O)Nc2ccc(O)c3ccccc23)c1	Granule exo inh 82.1, Myeloid diff 2 inconclusive | Exocytosis CP01 inactive
Nc1nc(-c2ccccc2)c(CC(=O)O)s1	none
COc1cccc(OC)c1OCCCN1CCC(Cc2ccccc2)CC1	Granule exo inh 68 | Exocytosis CP01 inactive
Cc1cc(=O)c2c(N(C)C)cccc2[nH]1	none
CC1(C)CC(=O)C2=C(C1)OC(N)=C(C#N)C2C#Cc1ccccc1 (stereo unspecified)	none
N#CC1(NC(=O)COc2ccccc2[N+](=O)[O-])CCCCC1	none
CCCCN(C)Cc1c(C)[nH]c2ccccc2c1=O	Granule exo inh 71 | Exocytosis CP01 inactive
COc1ccc(C(=O)N2CCC(c3ccccc3)CC2)c(OC)c1OC	none
C=CCNC(=O)c1ccsc1N	none (no result: ABCB6 inh 2)
O=C1c2cccc3cccc(c23)C(=O)N1Cc1ccccn1	none
COc1ccc(N(CC(=O)NCCSc2ccccn2)S(=O)(=O)c2ccccc2)c(OC)c1	Granule exo inh 64.9 | Exocytosis CP01 101.4
COc1cccc(NC(=S)N(CCCN2CCCC2)Cc2cccn2Cc2ccc(Cl)cc2)c1	none
c1ccc(-c2sc3ccccc3c2-c2ccc(OCCN3CCOCC3)cc2)cc1	none
Cc1noc(C)c1S(=O)(=O)N1CCCC1C(=O)O (stereo unspecified)	none
O=C(Cc1cccs1)N=Nc1c(O)[nH]c2ccc(Br)cc12	none
CCOc1ccc(NC(=O)c2ccc(F)cc2F)cc1	Granule exo inh 62.1 | Exocytosis CP01 inactive
CCOc1cc(NC(=S)NCC2CCCO2)c(OCC)cc1NC(=O)c1ccc(OC)cc1 (stereo unspecified)	none
Cc1nnc(SCC(=O)NCCC2=CCCCC2)[nH]c1=O	none
CC(C)C[C@H]1COc2cccc(N3CCC[C@H]3CO)c2S(=O)(=O)N1	none
Cc1ccc(-n2nc3c(N4CCC(C(=O)NCc5cccc(F)c5)CC4)nnc(C)c3c2C)cc1	Granule exo inh 59 (no result: Myeloid diff 2) | Exocytosis CP01 inactive
C=CCn1nc(C(=O)N2CCOCC2)cc1-c1sc(NC(=O)c2ccccc2)nc1C	none
COc1ccccc1-c1sc2ccccc2c1C#Cc1ccc(N(C)C)cc1	none
COc1ccc(Cl)cc1Nc1cc(C)nc2ccccc12	Granule exo inh 76.1 | Exocytosis CP01 inactive
CCN(Cc1ccccc1)C(=O)CCS(=O)(=O)c1ccc2c(c1)NC(=O)CO2	none
CCOc1ccc(-c2nnc(-c3ccccc3)n2-c2ccccc2)cc1	none
CCCCn1nnnc1C(c1cccc2ccccc12)N1CCN(C/C=C/c2ccccc2)CC1 (stereo unspecified)	Granule exo inh 57.5 | Exocytosis CP01 inactive
CC(C)(C)n1nnnc1C(c1cccs1)N(Cc1cccnc1)Cc1ccco1 (stereo unspecified)	none
CCOC1=C2[C@@H](CN(S(=O)(=O)c3ccc(C)cc3)[C@H]2c2ccc(Cl)cc2)[C@H]2C(=O)N(c3ccccc3)C(=O)[C@H]2C1	none
Cc1ccc(S(=O)(=O)C=CS(=O)(=O)c2ccc(C)cc2)cc1	none
O=C(Nc1nc(-c2ccccc2)cs1)c1ccc2c(=O)n3c(nc2c1)CCCCC3	Granule exo inh 97 | Exocytosis CP01 68
C[C@H](O)[C@@H]1CN2CCc3c([nH]c4ccccc34)[C@@H]2C[C@@H]1N(C)C(=O)NC1CCCCC1	none
C=CCn1c(SCC(=O)c2c(C)[nH]c3ccccc23)nnc1-c1ccncc1	none
CCc1ccccc1NC(=O)CN(c1ccc(OC)cc1OC)S(=O)(=O)c1ccccc1	Granule exo inh 69.7 | Exocytosis CP01 inactive
